# Shown is part of a subset that was picked to be rich in hits.
# KDM5B inhibitor = inhibitors of human KDM5B histone demethylase. Q9UGL1. KDM5B demethylase, FDH-coupled NADH fluorescence (FDH is formaldehyde dehydrogenase). Potency, µM (doses to about 57.7 µM), actives largely listed as inhibitors. hit rate 2.6% among 220,000. AID 1347165; active = well fitted inhibition curve with a large enough effect; note: nearly all actives have a fitted effect of over 70% in size
#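 KDM5BΔAP (200 nM final) in 50 mM HEPES pH 7.5, 0.01% Tween-20 was preincubated 10 min at RT with compound over a concentration range. Substrate mix (H3K4me3 12.5 µM, α-KG 25 µM, Fe²⁺, ascorbate, NAD⁺, FDH) was added, and NADH fluorescence change over 30 min gave dose-response curves.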
# A number is an active result; - = inactive.
SMILES,KDM5B inhibitor
O=C(Cn1ccn2nc(-c3ccccc3)c(CO)c2c1=O)Nc1cccc(Br)c1,-
COCCCNC(=O)CSc1ccccc1C,-
CC(C)c1cc(C(=O)NC2CCN(c3ncccc3C#N)CC2)n(C)n1,22.4µM
Cc1ccc(-n2cccc2CC(=O)N2CCOCC2)cc1,-
O=C1CC(c2ccccc2)N(Cc2ccccn2)CCCCCN1 (stereo not drawn),-
COCCN1CCCC2(CCN(C(=O)c3oc4cc(C)ccc4c3C)C2)C1=O (stereo not drawn),-
CCOc1ccc(C(CC(=O)Nc2cc(OC)cc(OC)c2)N2Cc3ccccc3C2=O)cc1OC (stereo not drawn),-
Cn1nc(C(=O)OCC(=O)c2ccc(OC(F)F)cc2)c2ccccc2c1=O,-
COc1ccc(Cc2nc3nccc(-c4ccc(OC)c(OC)c4)n3n2)cc1,20µM
CCc1nc2ccccc2c(C(=O)OCC(=O)NC2(C#N)CCCC2)c1C,-
COc1ccc(-c2nn(-c3ccccc3)cc2C2=NN(S(C)(=O)=O)C(c3cccs3)C2)cc1 (stereo not drawn),-
COc1cccc(-c2cc3c(=O)n(CCNC(=O)C4CCN(C(C)=O)CC4)ccn3n2)c1,20µM
Cn1c(=O)c2c(nc(CN(Cc3ccccc3)Cc3ccccc3)n2CC(N)=O)n(C)c1=O,-
Cc1cc(C(=O)NCC2CCCCC2)c2ccccc2n1,-
Cc1ccc(CN2CCC(CNC(=O)c3c(C)oc4ncnc(N5CCOCC5)c34)C2)cc1 (stereo not drawn),-
CCOc1cc2c(cc1NC(=O)CCc1ccco1)OC(C)C2 (stereo not drawn),-
O=C(Cc1cccs1)N1CCCN(CCc2ccccc2)c2ccccc21,22µM
O=C(NCCc1ccc(Cl)cc1Cl)C1CNCCO1 (stereo not drawn),-
COc1ccccc1CNC(=O)c1nc(COc2c(C)occc2=O)no1,-
C/C(CC(C)(C)c1ccccc1)=N\NC(=O)CCSc1ccccc1,-
CCN1CCN(c2oc(-c3ccccc3F)nc2C#N)CC1,-
CCc1cccc(NC(=O)Cn2c(N(C)Cc3ccccc3)nc(C)cc2=O)c1,25µM
COc1cccc(NC(=O)C2(C)CCCc3cnc(N(C)C)nc32)c1 (stereo not drawn),40µM
CO[C@H]1[C@H](NC(=O)c2cc3ccccc3[nH]2)c2ccccc2C12CCNCC2,22µM
Cc1cn2nc(C(=O)NCc3ccccc3C)cc2c(N(C)Cc2ccccc2)n1,14µM
SMILES,KDM5B inhibitor
COc1ccc(C(=O)Nc2ccc(-c3noc([C@@H]4CCCN4Cc4ccc(C(F)(F)F)cc4)n3)cn2)cc1,28µM
COc1ccc(CCc2nc3nccc(-c4ccc(F)cc4)n3n2)cc1OC,-
COc1ccc(C(C)=O)cc1CC(=O)NCc1nnc2ccccn12,-
CC(=O)N1CCn2cc(C(=O)Nc3ccc(Cl)cc3Cl)nc2C1,-
Cc1ccc(-c2cccc(CN)c2)cc1Cl,-
COc1ncccc1-c1cnc2[nH]cc(CC(=O)Nc3ccn(C)n3)c2c1,32µM
O=C(c1cc2ccccc2[nH]1)N(Cc1ccc(F)cc1)C1CC1,-
O=C(O)C1CCN(C(=O)c2cc(-c3ccccc3)nc3ccccc23)CC1,-
COCc1cc(=O)n(CC(=O)Nc2cccc(SC)c2)c(N2CCOCC2)n1,-
N#Cc1cccc(-c2cn3c(n2)N(C(=O)c2ccco2)CCC3)c1,25µM
Cc1cc2ccccc2n1CC(=O)NCC1CCC(C(=O)O)CC1 (stereo not drawn),-
COc1ccc(C(=O)OCc2ccc(Cl)cc2)c(OC)c1OC,-
CCCCCCCC1C(=O)CC(c2ccccc2)NC1c1ccccc1 (stereo not drawn),-
NC(=O)c1ccc(S(=O)(=O)N2CC[C@@H](CC(=O)O)[C@@H](CC3=NCCc4ccccc43)C2)cc1,-
Cc1ccc(-n2nc(C)c([C@@H]3C=C[C@@H](NC(=O)NCc4ccccc4)C3)c2C)cc1Cl,-
COc1cccc(CC(=O)NCCn2ccn3nc(-c4ccc(C)cc4C)cc3c2=O)c1,-
CCCCNc1nc(-c2ccc(OC)c(OC)c2)cs1,-
COc1ccc(C(=O)NCc2nnc3ccc(-c4ccc(C)c(C)c4)nn23)cc1,20µM
CS(=O)(=O)CC(O)c1cc2n(n1)CCN(c1cncc(C(N)=O)n1)C2 (stereo not drawn),25µM
COc1ccccc1OCC(=O)Nc1cc(-c2ccccc2)no1,-
CCCNC(=O)Cc1csc2nc(C)c(-c3cc(C)n(-c4ccc(C(C)C)cc4)n3)c(=O)n12,28.2µM
Cc1ccc2oc(C(=O)Nc3ccc(S(=O)(=O)Nc4cc(C)nc(C)n4)cc3)cc(=O)c2c1,-
CC(=O)Nc1ccc(CC(=O)N2CCC3(CCC(=O)N(Cc4ccccc4)CC3)CC2)cc1,-
S=C(NCCSc1ccc(Cl)cc1)Nc1ccc(Nc2ccccc2)cc1,-
O=C(NCCOc1ccccc1)c1nc2c(o1)CCN(Cc1ccc3[nH]ccc3c1)CC2,40µM
SMILES,KDM5B inhibitor
O=C(c1nc2sccn2c1Br)N1CCCC1,-
Cc1ccc(C)c(Cn2nc(-c3ccc(C)c(S(=O)(=O)N4CCCC4)c3)ccc2=O)c1,-
Cc1ccc(NC(=O)Nc2nnc(N(C)Cc3ccccc3)s2)c(C)c1,-
CCC1CSC(Nc2ccc(C)cc2C)=N1 (stereo not drawn),-
COc1cc(C(=O)Nc2ccc(N3CCCC3)nc2)cc2c1OCCO2,-
O=C(c1ccncc1)N1CCC(Cc2nc(-c3ccccc3)n[nH]2)CC1,-
O=C(CCc1ncc(-c2ccccc2Cl)o1)NCC1CCCO1 (stereo not drawn),-
Cc1ccc(C)c(C(=O)COC(=O)CCSc2ccc(Cl)cc2)c1,-
CCOc1ccc(-c2cc3c(=O)n(CC(=O)NCc4ccc(Cl)cc4)ccn3n2)cc1,-
O=C(c1c(F)cccc1F)N(Cc1cccc2[nH]ccc12)C1CC1,-
COc1cc2cc(C(=O)N[C@H](C(=O)Nc3nccs3)C(C)C)n(C)c2c(OC)c1OC,-
O=C(/C=C/c1ccc(O)cc1)c1ccc(-c2ccccc2)cc1,-
COc1ccc(Cc2nc3nccc(-c4ccncc4)n3n2)cc1,-
CC(=O)NCc1ccc(C(=O)CSc2nnc(C3CC3)n2Cc2ccccc2)cc1,-
O=C(NCc1ccc(Cn2cccn2)cc1)c1cn[nH]c1-c1ccc(F)cc1,-
Cc1cccc2nc(C(=O)N3CCC(=O)N(CC4CC4)C(C(C)C)C3)cn12 (stereo not drawn),-
O=C1CCN(Cc2ccncc2)CCCC(C(=O)NCCCN2CCCc3ccccc32)CCN1 (stereo not drawn),14µM
Cc1cccc(NC(=O)c2csc3c2CCCC3)c1C,-
COP(=O)(OC)c1nc(-c2cccc([N+](=O)[O-])c2)oc1NCc1ccccc1,-
COc1cc2c(cc1OC)C(C[C@H]1CN(C(=O)Cc3ccccc3)CC[C@H]1CC(=O)O)=NCC2,-
CCN(CC)Cc1ccccc1CNC(=O)C12CC3CC(CC(NC(C)=O)(C3)C1)C2,-
O=C(CN1CC2CC(C1)[C@H]1CCCC(=O)N1C2)NCCCN1CCN(c2ccccc2)CC1 (stereo partly drawn),-
CCn1c(-c2ccc(OC)c(O)c2)nc2c1c(=O)[nH]c(=O)n2Cc1ccccc1,-
CCn1cc(-c2c(-c3ccccc3)ncn2C(CO)C(=O)O)cn1 (stereo not drawn),-
Cc1nc2ccc(NC(=O)Cc3cccc(C(F)(F)F)c3)cc2s1,-
SMILES,KDM5B inhibitor
CO[C@H]1[C@H](NC(=O)c2ccc(F)cc2)c2ccccc2C12CCNCC2,-
CCCCN(C)S(=O)(=O)NC1CCN(c2ncccn2)CC1,-
CC(=O)N1CCN(c2cc(-c3noc([C@@H]4CCCN4Cc4ccc(CO)o4)n3)ccn2)CC1,28µM
N#Cc1ccc(CN2CCCC3(C2)NC(=O)c2ccccc2O3)cc1 (stereo not drawn),-
Cc1ccsc1C(=O)N1CCCn2cc(-c3cccc(C#N)c3)nc21,14µM
FC(F)(F)c1ccc(Oc2ccc(CN3CCCC3)cc2Cl)nc1,-
Cc1nn(C)c(C)c1CC(=O)NCc1cccnc1N1CCOCC1,-
Cc1cc(C(=O)NCc2ccnc(N3CCCC3)c2)on1,-
COc1cc(-c2ccnc3nc(CC(C)C)nn23)cc(OC)c1OC,18µM

# Screening data from PubChem.
